An excerpt weighted towards active compounds, which were near 21% of everything screened.
Pf growth 96h: inhibits malaria parasite growth, 96 h; P. falciparum luciferase reporter growth, 96 h; AID 504834; 320,000 compounds, 6.9% hits; Potency, µM (series often up to 28.7 µM), inactives show at the top dose activity change, negative = inhibition, actives largely listed as inhibitors; also: potency is read from the fitted curve at half-maximal effect; % is scaled to controls: 0 for no effect and ±100 for the full control effect
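Compounds incubated with erythrocytes infected by luciferase-expressing P. falciparum (2% hematocrit, 0.05% parasitemia final) for 96 hours, 37 C in 5% CO2. Growth inhibition scored as decreased luciferase luminescence.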
HCV inhibitor: blocks hepatitis C virus. Huh7.5.1 HCVcc-Cre infection, luciferase reporter, 44 h. Potency, µM (top dose mostly 41.8 µM), for inactives: top-dose activity change, negative = inhibition, hits mostly inhibitors. 340,000 compounds, 3.4% hits. AID 651820; also: potency is read from the fitted curve at half-maximal effect; % is scaled to controls: 0 for no effect and ±100 for the full control effect
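After 44 h co-culture of compound, cells and HCVcc-Cre (~0.5 moi), substrate is added for 15 min at room temperature and luciferase measured over 15 sec. Cells were seeded at 1,000/well and pre-cultured 4 h.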
HCMV antiviral: human cytomegalovirus inhibition | HFF cells, HCMV-luciferase reporter, 72 h; stronger effect = lower value | activity change, negative = inhibition, % at 57.5 µM | 410,000 compounds, 4.5% hits | AID 1259415; in the data active = activity change below about -60%; inconclusive = no clear call, values can overlap the other calls; inactive = above about -39%; also: % is scaled to controls: 0 for no effect and ±100 for the full control effect
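After 16 h attachment at 37C, HFF cells received test compound and HCMV-luciferase (1 PFU/cell); reporter luminescence read 72 h later, data normalized against buffer-only and known inhibitor Salinomycin.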
Pf growth 48h: P. falciparum growth inhibition at 48 hours (one generation) | P. falciparum luciferase growth in erythrocytes, 48 h | Potency, µM (doses to about 28.7 µM), for inactives: at the top dose activity change, negative = inhibition, actives largely listed as inhibitors | 310,000 compounds, 5.9% hits | AID 504832; also: potency is read from the fitted curve at half-maximal effect; % is scaled to controls: 0 for no effect and ±100 for the full control effect
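Read-out is firefly luciferase luminescence from an integrated reporter in P. falciparum, so falling signal marks reduced parasite growth. Infected erythrocytes were at 2% hematocrit and 0.1% parasitemia (final) in Albumax-supplemented RPMI 1640.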
Cycloheximide cs: counter-screen for Shiga toxin inhibitors: cycloheximide protein synthesis inhibition. cell reporter, cycloheximide protein synthesis inhibition counterscreen. max response, %. 300,000 compounds, 12% hits; in the data active = max response mostly above about 13%, no sharp cut-off; inactive = mostly below about 14%; also: read at 38.3 µM for the half of the compounds with a filed dose; 0% is about no effect
Shiga toxin inh: Shiga toxin inhibition. Vero cells, Shiga toxin protein synthesis inhibition reporter. inhibition, % at 38.7 µM. 290,000 compounds, 9.2% hits; in the data active = inhibition mostly above about 28%, no sharp cut-off; inactive = mostly below about 43%; also: 0% is about no effect
Starred values were filed as active, the others as inactive; u = inconclusive; x = no result given; ! = not confirmed by another sample; [ ] = dose if it differs, or a comment. Unless noted, calls follow the shape of the dose curve; as a rule, active = well fitted inhibition curve with a large enough effect; inconclusive = small, poorly fitted or top-dose-only effect, or another doubt; inactive = no such curve, though single readings can be large or run the other way.

SMILES	Pf growth 96h	HCV inhibitor	HCMV antiviral	Pf growth 48h	Cycloheximide cs	Shiga toxin inh
Cc1ccc(-n2nc3cc(C)c(N)cc3n2)cc1	x	-21%	-16	135%	53*	96*
CC(=O)Oc1ccc(C(=O)O)cc1OC(C)=O	u	8%	23	x	4	-21
Cc1sc2nc(SCCN(C)C)n(-c3ccccc3)c(=O)c2c1-c1ccc(F)cc1	u	7.1µM*	u	10µM*	13	-8
CC(=O)c1ccc([N+](=O)[O-])c(CS(=O)(=O)c2ccc(Cl)cc2)c1	53%	17%	-23	32%	1	-5
O=C(CNS(=O)(=O)c1cccs1)N1CCCC1	u	-5%	64	10%	-3	7
CCOC(=O)c1c(NC(=O)Cc2ccccc2)sc2c1CCN(C)C2	0%	u	-20	-21%	-4	4
O=C(O)c1ccc(S(=O)(=O)N2CCC(NC(=O)C3CCCCC3)CC2)cc1	20%	-12%	-4	29%	-5	3
COc1ccc(C2(c3ccc(OC)cc3)NC(=O)N(CC(=O)NC3(C#N)CCCC3)C2=O)cc1	u	-12%	-16	u	x	x
COc1ccc(N(CC(=O)NCc2ccc(F)cc2)S(=O)(=O)c2c(C)noc2C)cc1	10µM*	6%	u	5%	-11	-3
N#Cc1ccccc1OCC(=O)NNC(=O)CNC(=O)c1ccc(Br)o1	x	9%	14	x	x	x
CC1CCC(NC(=O)C2CCC(CNS(=O)(=O)c3cccc4cccnc34)CC2)CC1 (configuration not stated)	12µM*	u	-1	-9%	2	8
COC(=O)CN1C(c2ccc(OC)cc2)=Nc2ccc(Cl)cc2C1c1ccccc1 (configuration not stated)	10µM*	22%	27	15µM*	-6	-6
Cc1nc(Nc2cccc(Cl)c2)c2oc3ccccc3c2n1	u	-27%	-3	-58%	20*	31*
O=C(NN1C(=O)C2CC=C(Cl)CC2C1=O)c1ccncc1 (configuration not stated)	313%	18%	11	0%	-2	11
O=C(Nc1ccccc1C(=O)N1CCCCCC1)c1ccc(F)cc1	u	11%	-102*	-9%	-2	-7
CCN(CC)CC#CCC(O)(c1ccccc1)C1CCCCC1 (configuration not stated)	177%	u	-8	15%	18	19
O=Cc1ccc(OC(=O)/C=C/c2ccccc2)cc1	0%	7%	19	u	34*	25*
Cc1ccc(S(=O)(=O)n2ccc3c(OCCOCCNCc4ccc(F)cc4)cccc32)cc1	10µM*	u	-101*	9.3µM*	-3	-5
CCCN(CCC)CCCNC(=O)c1cn(CC)c2ccc(S(=O)(=O)N3CCc4ccccc4C3)cc2c1=O	u	u	-82*!	1%	-10	-27
Cc1c(OCC(=O)NCc2ccccn2)ccc2c(-c3ccccc3)cc(=O)oc12	u	12%	4	u	-2	-12
CCOC(=O)c1cccc(NC(=O)CCCn2c(C)c3cnn(-c4ccccc4)c(=O)c3c2C)c1	x	x	-5	x	x	x
CCCCCn1c(NCc2ccc(OC)cc2)nc2ccccc21	x	x	-32	x	x	x
Cc1ccc(C2CC(=O)Nc3c2c(C)nn3-c2nc(C)cc(C)n2)c(C)c1 (configuration not stated)	x	x	9	x	x	x
Cc1ccc(OCCN2CCN(CC(O)Cn3c4ccccc4c4ccccc43)CC2)cc1 (configuration not stated)	19%	u	-15	2.6µM*	-6	-4
Cc1ccccc1NC(=O)C1CCN(S(=O)(=O)c2ccccc2)CC1	x	x	-78*	x	x	x
SMILES	Pf growth 96h	HCV inhibitor	HCMV antiviral	Pf growth 48h	Cycloheximide cs	Shiga toxin inh
Cc1ccc(C)c(N2CCN(S(=O)(=O)c3c(C(=O)N4CCC(C)CC4)c(C)n(C)c3C)CC2)c1	x	x	-25	x	x	x
COc1ccc(Nc2nc(-c3cccs3)cs2)cc1	0.52µM*	-19%	162	316%	41*	42*
COc1ccc(C(c2nnnn2C2CCCC2)N2CCN(c3ccccc3)CC2)cc1 (configuration not stated)	u	-10%	-40	9.3µM*	3	4
O=C(COc1ccccc1N1C(=O)c2ccccc2C1=O)c1ccc(Cl)cc1	-18%	-11%	-15	u	20*	34*
O=C1CC[C@@H](OCc2ccccc2)CCN1CC[C@H](Sc1ccccc1)c1ccccc1	0%	-22%	-18	u	11*	15
CC(C)n1nnnc1SCC(=O)N1CCOCC1	13µM*	12%	-25	5%	1	-1
CC(=O)c1ccc(NC(=O)c2ccc(S(=O)(=O)N3CCCC3)cc2)cc1	u	-7%	-11	u	8	-16
CN1CCc2c(sc3c2c(=O)n(-c2cccc(Cl)c2)c2nncn32)C1	x	u	-16	x	x	x
COc1ccc(CC(=O)NC(c2ccccc2)c2ccc(C)cc2)c(OC)c1 (configuration not stated)	u	-23%	2	10µM*	18	-6
COc1cccc2c(=O)ccoc12	-4%	18%	77	14%	12*	39
Cc1ccc(C(=O)NCc2cccnc2)cc1S(=O)(=O)N1CCCCCC1	u	u	-22	u	-1	-5
Cc1ccc(S(=O)(=O)CC2CSc3nc4ccccc4n32)cc1 (configuration not stated)	-8%	u	-72*	-8%	-5	8
Cc1ccc(C(=O)n2ncn(C)c2=S)cc1	11%	21%	0	0%	-4	10
COc1cccc(Cn2c(=O)cc(C)c3c(C)nn(-c4ccc(C)cc4)c32)c1	x	x	29	x	x	x
Cc1nc2ccccc2nc(C)c1=NO	51%	13%	60	30%	51*	114*
COc1cccc(Cn2c(CNC(=O)C(C)C)nc3cccnc32)c1	x	x	-21	x	x	x
Cc1ccc(OCCCC(=O)Nc2ccc(Cl)c(S(=O)(=O)N3CCOCC3)c2)cc1	10µM*	7.1µM*	-22	u	x	x
COCCNC(=O)c1ccc(CSc2nc3ccccc3s2)cc1	-24%	-23%	17	-19%	43*	73*
Cc1ccc2c(c1)CCCN2C(=O)c1cc(C)on1	9%	-1%	-5	6%	-3	-13
CN(C)c1ccc(/C=N/NC(=O)CCCO)cc1	8%	14%	-15	102%	41*	63*
O=C(Nc1ccc(C(=O)O)cc1)/C(=C\c1ccco1)NC(=O)c1ccco1	u	9%	0	-13%	4	-8
CC(=O)Nc1cc2c(cc1C(=O)c1ccc(C)cc1)OCCO2	-6%	-11%	41	1%	-1	-14
CCN(CCCNC(=O)Cn1ncc2c([nH]c3ccc(C)cc32)c1=O)c1cccc(C)c1	22%	-2%	13	46%	5	-5
